Source: PubChem BioAssay AID1159580 (chemical genetic matrix, 2015)
Hit rate of the full screen: of about 5,500 compounds, about 2,000 (36%) were called active. Not shown: some 18% with an inconclusive outcome. No stated cut-off is given here; in the data, active means normalized growth mostly below about 0.91 (no sharp cut-off); inconclusive means no clear call, values can overlap the other calls; inactive means mostly above about 0.92. The list shows a part of the results.

Assay: chemical genetic growth profiling, strain panel (AID 1159580);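 further: tested at 20 µM; growth read once vehicle control cultures reached saturation at 30 °C; 1 = growth at the plate median or of vehicle wells; lower values mean less growth of the strain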
Conditions: S. cerevisiae deletion strains, growth OD
[1] = locus YAL040C, strain CLN3, hits give low values
[2] = locus YCL061C, strain MRC1 (second series), hits give low values
[3] = locus YDR363W, strain ESC2, hits give low values
[4] = locus YER002W, strain NOP16, hits give low values
[5] = locus YNL175C, strain NOP13, hits give low values
[6] = locus YNL197C, strain WHI3, hits give low values
[7] = locus YNL224C, strain SQS1, hits give low values
[8] = locus YOR083W, strain WHI5 (second series), hits give low values
[9] = locus YPL241C, strain CIN2, hits give low values

Measured: normalized growth

NC(=O)CI
inactive: locus YAL013W, strain DEP1, hits give low values 0.951 | [1] 0.968 | [2] 0.98 | [3] 0.988 | [4] 0.949 | locus YGR229C, strain SMI1, hits give low values 0.942 | locus YJR075W, strain HOC1, hits give low values 0.966 | [5] 0.947 | [6] 0.936 | [7] 0.972 | locus YPL055C, strain LGE1, hits give low values 0.956 | [9] 0.966
active: locus YGR078C, strain PAC10, hits give low values 0.907 | [8] 0.792

NCCCCCCCCCCN
inactive: [1] 1.01 | [2] 1.01 | locus YDR150W, strain NUM1, hits give low values 1.01 | [3] 1.03 | [4] 1.01 | [5] 1.01 | [6] 1 | [7] 1 | [8] 1.02 | [9] 1.01
